Source: PubChem
GLA inh pH 4.5 = inhibitors of human alpha-galactosidase A at pH 4.5; P06280; purified enzyme, 4-MU-alpha-Gal fluorescence, pH 4.5; activity change, negative = inhibition, % at 105 µM; 230,000 tested, under 10 active; AID 1467
HPGD block = HPGD (human) dehydrogenase inhibition; P15428; purified HPGD, NADH fluorescence kinetic, PGE2 substrate; Potency, µM, hits mostly inhibitors; 150,000 compounds, 4.3% hits; active means well fitted inhibition curve with a large enough effect, not every such curve was filed as active; inconclusive means small, poorly fitted or top-dose-only effect, or another doubt; inactive means no such curve, though single readings can be large or run the other way
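NADH formation kinetics: reaction with 30 uM PGE2 and 1 mM NAD+ (final), 20 nM enzyme, Tris-HCl pH 8 with Tween 20, after 15 min compound preincubation at room temperature. Fluorescence change, last versus first of five reads.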
ALOX12 inhib = 12-hLO (ALOX12) enzyme inhibition. P18054. purified 12-hLO, xylenol orange hydroperoxide absorbance. Potency, µM (doses to about 57.1 µM), usual class: inhibitors. 150,000 compounds, 0.12% hits. AID 1452; further: nearly all actives have a fitted effect of over 55% in size
Target sequence (P18054 whole entry, looked up): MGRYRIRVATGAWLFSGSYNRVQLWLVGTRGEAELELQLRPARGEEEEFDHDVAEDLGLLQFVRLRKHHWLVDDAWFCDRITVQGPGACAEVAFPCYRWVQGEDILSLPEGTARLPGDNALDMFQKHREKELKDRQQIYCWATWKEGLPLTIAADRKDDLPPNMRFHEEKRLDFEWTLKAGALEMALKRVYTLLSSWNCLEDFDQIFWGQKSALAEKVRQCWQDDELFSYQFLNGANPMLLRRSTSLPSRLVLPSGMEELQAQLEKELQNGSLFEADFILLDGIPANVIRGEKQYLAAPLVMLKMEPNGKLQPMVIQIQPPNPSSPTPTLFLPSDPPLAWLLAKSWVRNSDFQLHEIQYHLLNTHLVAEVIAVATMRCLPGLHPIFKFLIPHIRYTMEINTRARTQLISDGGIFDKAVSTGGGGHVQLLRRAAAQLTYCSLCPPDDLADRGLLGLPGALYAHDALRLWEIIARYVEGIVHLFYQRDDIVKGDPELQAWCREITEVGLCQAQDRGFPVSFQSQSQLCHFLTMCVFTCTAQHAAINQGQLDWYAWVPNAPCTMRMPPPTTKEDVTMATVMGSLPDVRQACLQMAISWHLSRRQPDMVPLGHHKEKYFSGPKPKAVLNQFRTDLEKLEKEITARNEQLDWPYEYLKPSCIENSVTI
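Hydroperoxide formation by human 12-lipoxygenase from 40 uM arachidonic acid was followed colorimetrically via ferric-xylenol orange complex, using the 573/405 nm absorbance ratio. Enzyme concentration was 150 nM, with 30 min reaction at room temperature.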
PNC inhibitor = blocks assembly of the perinucleolar compartment; PC3M PTB-GFP, PNC prevalence imaging, 16 h; active compounds read low; AID 2417; activity change (PNC), negative = inhibition, % at 10 µM; 140,000 compounds, 3.1% hits;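 active means readout at or below -70, meaning at least 70% loss of cells showing the perinucleolar compartment, a nuclear body marking cancer cells; inconclusive means readout between -30 and a set limit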
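Compounds are pinned in duplicate onto adhered PC3M cells stably expressing GFP-tagged PTB and incubated 16 h at 37 C. Cells are then fixed, nuclei stained with Hoechst, and PNC-positive cells counted.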
ALDH1A1 block = ALDH1A1 (human) enzyme inhibition | P00352 | 220,000 compounds, 7.3% hits | Potency, µM (titrated, usually from 75.3 µM), usual class: inhibitors | Purified ALDH1A1, NADH fluorescence, propionaldehyde substrate; active means well fitted inhibition curve with a large enough effect, not every such curve was filed as active; inconclusive means small, poorly fitted or top-dose-only effect, or another doubt; inactive means no such curve, though single readings can be large or run the other way
aGal spleen mod = inhibits or activates alpha-galactosidase in human spleen homogenate; human spleen homogenate, 4MU-alpha-Gal fluorescence, 40 min; Potency, µM (series often up to 80 µM), usual class: inhibitors; 240,000 compounds, 0.008% hits; AID 2107
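Spleen homogenate 1 ug + cpd (titration) + 4-MU-alpha-D-galactopyranoside 1 mM; 37C 40 min; 50 mM citrate/phosphate pH 5.0, 0.01% Tween-20; stop pH 10; fluorescence 365/440; AC50 via Hill.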
Hits are given with their value; - = inactive; ? = inconclusive; . = not tested or not shown; [ ] = dose if it differs, or a comment. Shown are actives, neighbours in structure and some others; about 10% of the full set was active somewhere. Unless noted, the call rests on the fitted dose curve; in most records, active means well fitted curve in the direction sought with a large enough effect; inconclusive means small, poorly fitted or top-dose-only effect, or another doubt; inactive means no such curve, though single readings can be large; an effect the other way counts as inactive or inconclusive.

SMILES | GLA inh pH 4.5 | HPGD block | ALOX12 inhib | PNC inhibitor | ALDH1A1 block | aGal spleen mod
O=C1C2C(C(=O)N1/N=C/c1ccc([N+](=O)[O-])o1)C1C=CC2C12CC2 (stereo not drawn) | - | - | - | - | ? | -
CCC1CCCCN1C(=O)CSc1nnc(-c2ccc(Cl)cc2)o1 (stereo not drawn) | - | - | - | - | - | -
O=C(CCNc1cccc(F)c1)c1cccc([N+](=O)[O-])c1 | - | . | . | . | 0.631µM | -
COc1ccc(NC(=O)c2ccc3c(c2)NC(=O)CS3)cc1S(=O)(=O)Nc1ccc(Br)cc1 | - | . | . | . | 10µM | -
CCOC(=O)c1c(/N=C/N(C)C)sc(C=O)c1-c1ccccc1 | - | . | . | . | ? | -
COC(=O)c1ccc(C(NC(=O)OCc2ccccc2)/C(=C/[C@@H](C)C(=O)NC2CCCCC2)c2cccnc2)cc1 (stereo partly drawn) | - | - | - | . | - | -
Cc1cc(/C=C2\Cc3ccccc3C2=O)c(C)n1-c1ccccc1 | - | ? | - | ? | 7.9µM | -
NC(N)=NS(=O)(=O)c1ccc(NC(=S)NC(=O)c2ccc3c(c2)OCO3)cc1 | - | . | . | . | 25µM | -
Cc1ccc(S(=O)(=O)NCC2CCC(C(=O)NCc3cccnc3)CC2)cc1 (stereo not drawn) | - | . | . | . | 6.3µM | -
OCCNC(=S)NCc1ccccc1 | - | . | . | . | . | -
CCOC(=O)N1CCN(C2CC(=O)N(c3ccc(Cl)c(Cl)c3)C2=O)CC1 (stereo not drawn) | - | ? | - | -100 | 14µM | -
CN(C)CCCNc1ncnc2nc[nH]c12 | . | - | -[11.4 µM] | . | -[13.5 µM] | .
COc1ccccc1CN1CC[C@@]2(CCCN(C(=O)c3cc(C(F)(F)F)cc(C(F)(F)F)c3)C2)C1 | . | - | - | . | ? | -
OC1CCCCC1 | . | - | - | . | - | -
COc1ccc2c(c1)C(=O)[C@@H](OC(=O)NCc1ccc3c(c1)OCO3)[C@H](c1ccc(OC)c(Br)c1)O2 | - | - | - | - | - | -
CC(O)c1cccc2cc(C(O)CNC(C)(C)C)oc12 (stereo not drawn) | . | . | . | . | . | -
O=C(CSc1ccc2c(c1)OCCO2)NC(=O)Cc1ccccc1 | - | - | - | - | - | -
CC1CCCCC1NC(=O)COC(=O)c1ccc2c(c1Cl)C(=O)c1ccccc1C2=O (stereo not drawn) | - | 15.8µM | - | - | - | -
NS(=O)(=O)c1ccc(NC(=O)CN2CCCN(S(=O)(=O)c3ccc(F)cc3)CC2)cc1 | - | . | . | . | ? | -
c1ccc(-c2nc(-c3ccccc3)c(NC3CCCCC3)o2)cc1 | - | - | - | . | - | -
O=C(Nc1ccc(OCC(=O)N2CCC(Cc3ccccc3)CC2)cc1)c1ccco1 | - | - | - | ? | 10µM | -
O=C(NNc1cccc(Cl)n1)Nc1cccc(C(F)(F)F)c1 | - | - | - | - | 20µM | -
O=C(O)c1cccc(Cn2c(Cl)c(/C=N/Nc3ccccc3)sc2=O)c1 | - | . | . | . | 22µM | -
COc1ccccc1NC(=O)CSC1CC(=O)N(c2ccc3c(c2)OCO3)C1=O (stereo not drawn) | - | - | - | - | 0.56µM | -
CCc1nnc(NCC(=O)N2CCc3ccccc32)s1 | - | - | - | ? | 25µM | -
SMILES | GLA inh pH 4.5 | HPGD block | ALOX12 inhib | PNC inhibitor | ALDH1A1 block | aGal spleen mod
Cc1ccc(OCC(=O)N/N=C/c2cc([N+](=O)[O-])ccc2N2CCCCC2)cc1 | - | - | - | ? | ? | -
O=C(c1csnn1)N1CCC2(CC1)CCN(c1ccncc1)CC2 | . | - | - | . | - | -
COC(=O)c1cc(-c2ccccc2)sc1N | - | 28µM | - | - | ? | -
CC(C)Cn1c(N)c(C(=O)COC(=O)[C@@H]2CCCN2C(=O)c2cccs2)c(=O)n(C)c1=O | - | . | . | . | - | -
Cc1ccc(C)c(OCCCC(=O)Nc2ccccc2C(N)=O)c1 | - | . | . | . | 23.8µM | -
CC(C)NC(=O)NC(=O)COC(=O)Cc1ccsc1 | - | - | - | - | 14.1µM | -
O=C(NCc1cccnc1)C(=O)NCC1OCCN1S(=O)(=O)c1ccc(Cl)cc1 (stereo not drawn) | - | - | - | -119 | - | -
O=C(N/C=C/c1ccco1)NCc1ccccc1 | - | . | . | . | 22µM | -
COc1ccccc1NC(=O)N(Cc1ccco1)Cc1cc2c(C)ccc(C)c2[nH]c1=O | - | - | - | - | 18µM | -
COc1ccc(-c2noc(CCCC(=O)Nc3cccnc3)n2)cc1OC | - | . | . | . | . | -
Cc1ccc(CN2CCN(Cc3ccc(C)o3)[C@@H](C)C2)o1 | . | - | -[11.4 µM] | . | -[13.5 µM] | .
CCNc1ncc2nc(-c3cccc(C#N)c3)c(=O)n(Cc3cccc(OC)c3)c2n1 | . | . | . | . | - | -
COc1ccc(CSc2nncn2C)cc1[N+](=O)[O-] | - | - | - | - | 20µM | -
O=C(NCCSc1ccccc1)c1ccc(Br)cc1 | - | - | - | - | - | -
O=C(CSc1ncn[nH]1)Nc1ccc(Cl)c(Cl)c1 | - | - | - | ? | 4µM | -
N#Cc1cnc(SCCc2ccccc2)nc1N | - | - | - | -83 | ? | -
CCNc1ncc2nc(-c3ccc(OC)cc3)c(=O)n(Cc3cccc(OC)c3)c2n1 | . | ? | - | . | ? | -
Cc1ccc(S(=O)(=O)N2CCCOC2CNC(=O)C(=O)NCc2cccnc2)cc1 (stereo not drawn) | - | - | - | - | - | -
O=C(COC(=O)CN1C(=O)c2ccccc2C1=O)Nc1ncc(Cl)cc1Cl | - | - | - | - | ? | -
COc1ccc(Cc2nnc(NC(=O)C3CCCO3)s2)cc1OC (stereo not drawn) | - | - | - | ? | ? | -
N#Cc1cc2c(=O)n3ccccc3nc2n(CCN2CCOCC2)c1=O | - | ? | - | - | ? | -
Cc1ccc(C(=O)c2cc([N+](=O)[O-])ccc2N2CCOCC2)cc1 | - | - | - | -96 | ? | -
N#Cc1c(N)n(-c2cccc(O)c2)c2nc3ccccc3nc12 | - | . | . | . | . | -
COC(=O)c1c(N)n(-c2ccc(NC(C)=O)cc2)c2nc3ccccc3nc12 | ? | ? | - | - | ? | ?
COC(=O)c1c(NC(=O)c2ccc(C)o2)sc2c1CCCCC2 | - | ? | - | - | ? | -
SMILES | GLA inh pH 4.5 | HPGD block | ALOX12 inhib | PNC inhibitor | ALDH1A1 block | aGal spleen mod
COc1ccc2[nH]cc(CCNC(=O)C3CCCO3)c2c1 (stereo not drawn) | - | . | . | . | - | -
COc1ccc(/C(O)=C2/C(=O)C(=O)N(CCN3CCOCC3)C2c2ccccn2)cc1 (stereo not drawn) | - | . | - | - | 22µM | -
CC[C@](N)(C(=O)O)C(C)C | . | - | -[11.4 µM] | . | -[13.5 µM] | .
COC(=O)C(C(C)=O)C(NC(=O)NCc1ccccc1)c1ccccc1 (stereo not drawn) | . | . | . | . | -[13.5 µM] | -[17.5 µM]
Cc1ccc(S(=O)(=O)NC2CCCCC2)c2nsnc12 | - | - | - | - | 16µM | -
C[C@@H](N=C(N)N)C(=O)O | . | - | -[11.4 µM] | . | -[13.5 µM] | .
C=CC(=O)NC(C)(C)CCN1CCOCC1 | - | . | . | . | - | -
CCOC(=O)O[C@@H](C)OC(=O)[C@@H]1N2C(=O)[C@@H](NC(=O)[C@@H](N)c3ccccc3)[C@H]2SC1(C)C | - | - | - | . | - | -
